This is an account of results in PubChem BioAssay (EPA / NIEHS).

SMILES strings stand for the structures. Where a structure was tested more than once in an assay, its records may differ in their call. Active and inactive are the calls of the source. Rule for the calls: active = hit-call score of the fitted dose curve at least 0.9, where 1 is the maximum; inactive = score below 0.9.

This assay can be described thus: ATG_TAL_CIS: Attagene CIS-FACTORIAL HepG2 Assay for human TAL Basal Promoter (AID 2282966). To be noted: HepG2 Attagene cis-factorial TAL promoter reporter; actives raise or lower the signal. How it is done: ATG_CIS is a cell-based, multiplexed-readout assay that uses HepG2, a human liver cell line, with measurements taken at 24 hours after chemical dosing in a 24-well plate.ATG_TAL_CIS is one of 52 assay component(s) measured or calculated from the ATG_CIS assay. It is designed to make measurements of mRNA induction, a form of inducible reporter, as detected with fluorescence intensity signals by Reverse transcription polymerase chain reaction (RT-PCR) and Capillary electrophoresis technology.Data from the assay component ATG_TAL_CIS was analyzed into 1 assay endpoint. This assay endpoint, ATG_TAL_CIS, was analyzed with bidirectional fitting relative to DMSO as the negative control and baseline of activity. Using a type of inducible reporter, measures of mRNA for gain or loss-of-signal activity can be used to understand the background control at the transcription factor-level as they relate to the gene . Furthermore, this assay endpoint can be referred to as a secondary readout, because this assay has produced multiple assay endpoints where this one serves a background control function. To generalize the intended target to other relatable targets, this assay endpoint is annotated to the background measurement intended target family, where the subfamily is internal marker.
Human liver HepG2 cells are transiently transfected with multiple reporter transcription units (MRTUs) in 6-well plates using FuGene 6 reagent (Roche; 3 ml FuGene/1 mg DNA). The MRTU constructs are regulated by a cis-regulating element (promoter). […] A major difference between the CIS and TRANS system is that in CIS activities of endogenous TFs are measured, whereas the TRANS assay evaluates changes in activities of exogenous, chimeric NR-Gal4 proteins. […] At the end of 24 hour incubation, total RNA was isolated using TriZol reagent (Invitrogen). The isolated RNA is then reverse-transcribed using oligo(dT) primer and Mo-MLV reverse transcriptase (Invitrogen) with DNAse I (Ambion) treatment for 30 min. The one-tenth of the produced cDNA was amplified by PCR using Taq DNA polymerase (Invitrogen) and two reporter sequence-specific primers. The PCR products were fluorescently labeled by primer extension with 6-arboxyfluorescein (6-FAM) 5'-labeled reporter sequence-specific primer (2 min at 95 C, 20 s at 68 C and 10 min at 72 C) and these products were digested with 5U of HpaI (New England Biolabs) for 2h at 37 C. The fragments were purified using Qiaquick PCR columns (Qiagen), analyzed on an ABI 3130xL genetic analyzer (Applied Biosystems) with peak positions identified by using a set of X-rhodamine (ROX)-labeled MapMarker1000 molecular weight standards (BioVentures). The raw capillary electrophoresis data was processed using Attagraph software (Attagene).
Turning to `N#CCC#N`, the outcome was inactive.

The term AC50 denotes the concentration at which the activity in the assay is half-maximal. As for `O=c1oc2ccccc2c(O)c1C(CC(O)c1ccc(-c2ccc(Br)cc2)cc1)c1ccccc1` (stereo not given), the AC50 is 41.7 µM (active) and the result was inactive.

For `Nc1ccc(N)cc1`, the outcome was inactive.

`CCOP(=S)(OCC)O/N=C(\C#N)c1ccccc1`: the compound was classed as inactive.

As for `Nc1ccc(Br)cc1`, the outcome was inactive.

As for `Cc1cccc(OP(=O)(Oc2cccc(C)c2)Oc2cccc(C)c2)c1`, the result was inactive.

`Nc1ccc(-c2ccccc2)cc1`: the outcome was inactive.

For the compound `O=c1[nH]c(=O)n(Cl)c(=O)n1Cl`, the result was inactive.

With `Cc1cc(Cl)ccc1OC(C)C(=O)O` (stereo not given), the compound was called inactive.

On to `OCCCCO`, for which the result was inactive.

In the case of `CCCSP(=S)(OCC)Oc1ccc(SC)cc1` (stereo not given), the compound was called inactive.

For `BrCC(Br)c1ccccc1` (stereo not given), the compound was called inactive.

Consider `Cc1cc(SCc2sc(-c3ccc(C(F)(F)F)c(F)c3)nc2C)ccc1OCC(=O)O`, for which the AC50 is 15.5 µM (active).

`Clc1cnc(Oc2ccc(Oc3ncc(Cl)cc3Cl)cc2)c(Cl)c1`: the result was inactive.

Regarding `C[N+](C)(C)Cc1ccccc1`, the outcome was inactive.

Regarding `OCCN(CCO)CCO`, the result was inactive.

For the compound `N#Cc1ccc(Cl)cc1`, the outcome was inactive.

Regarding `O=S(=O)(F)C(F)(F)C(F)(F)C(F)(F)C(F)(F)F`, the compound was classed as inactive.

In the case of `CC(C)[N+](=O)[O-]`, the compound was called inactive.

As for `CCCCCCCCCCCCCCC(Br)C(=O)O` (stereo not given), the AC50 was 129 µM (active).

Regarding `N#Cc1cccnc1`, the compound was classed as inactive.

Regarding `C1CCC(C2CCCCC2)CC1`, the compound was called inactive.

As to `C=C(C)C(=O)OCC(CC)CCCC` (stereo not given), the outcome was inactive.

On to `CC(C)(COCC1CO1)COCC1CO1` (stereo not given), for which the outcome was inactive.

Regarding `CC(C)O.CC(C)O.OCCN(CCO)CCO.OCCN(CCO)CCO.[Ti]`, the result was inactive.

With `CCC[N+](CCC)(CCC)CCC`, the result was inactive.

`Cc1cc(-c2cc(C)c(N)c(C)c2)cc(C)c1N`: the compound was called inactive.

Regarding `CC(F)(F)CC(F)(F)F`, the compound was called inactive.

Consider `CCOP(=S)(OCC)OP(=S)(OCC)OCC`, for which the result was inactive.

On to `CCOc1ccc(N)cc1`, for which the result was inactive.

Consider `CN(C)CCN(C)C`, for which the result was inactive.

With `C=C(C)[C@@H]1CC=C(C=O)CC1`, the result was inactive.

For the compound `CC(=O)C(F)(F)C(F)(F)F`, the compound was called inactive.

In the case of `CNC(=O)N(C)c1nc2ccccc2s1`, the result was inactive.

For the compound `CN(N=O)c1ccc([N+](=O)[O-])cc1`, the compound was called inactive.

For the compound `CCOC(=O)OC1=C(c2cc(C)ccc2C)C(=O)NC12CCC(OC)CC2` (stereo not given), the result was inactive.

Consider `OC(c1ccc(Cl)cc1)(c1ccc(Cl)cc1)c1cccnc1`, for which the outcome was inactive.

Consider `N#CS`, for which the call was inactive.

On to `CC(c1ccc(O)cc1)c1ccc(O)cc1`, for which the call was inactive.
